Screening data as filed in PubChem.
Sampled rows, rich in hits. Any-hit rate of the full collection: about 9%.
IMPase Li cell: IMPase inhibition in cells with lithium potentiation; CHO-M1 cells, IP1 TR-FRET (IP-One), carbachol + lithium; Potency, µM (doses to about 59.4 µM), without a hit: at the top dose activity, negative = IMPase inhibition, hits mostly inhibitors; 210,000 tested, 0.35% active; active = well fitted curve in the direction sought with a large enough effect; inconclusive = small, poorly fitted or top-dose-only effect, or another doubt; inactive = no such curve, though single readings can be large; an effect the other way counts as inactive or inconclusive;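 also: IP1 builds up when IMPase is blocked and the TR-FRET signal falls; plate controls were basal vehicle for no effect and high inhibitor control for full effect; nearly all actives have a fitted effect of over 50% in size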
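Steps: plate 2000 CHO-M1 cells per well and culture 16–30 h; add compound and lithium; incubate 30 min, 37C; add d2-IP1 tracer and Eu cryptate anti-IP1 antibody in lysis buffer; read after 10 min at room temperature.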
ALDH1A1 inh: blocks purified human ALDH1A1 activity | 220,000 tested, 7.3% active | P00352 | Potency, µM (titrated, usually from 75.3 µM), without a hit: at the top dose activity, negative = inhibition, actives largely listed as inhibitors | Purified ALDH1A1, NADH fluorescence, propionaldehyde substrate;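 also: plate controls were no enzyme wells and a reference inhibitor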
Target sequence (P00352 whole entry, looked up): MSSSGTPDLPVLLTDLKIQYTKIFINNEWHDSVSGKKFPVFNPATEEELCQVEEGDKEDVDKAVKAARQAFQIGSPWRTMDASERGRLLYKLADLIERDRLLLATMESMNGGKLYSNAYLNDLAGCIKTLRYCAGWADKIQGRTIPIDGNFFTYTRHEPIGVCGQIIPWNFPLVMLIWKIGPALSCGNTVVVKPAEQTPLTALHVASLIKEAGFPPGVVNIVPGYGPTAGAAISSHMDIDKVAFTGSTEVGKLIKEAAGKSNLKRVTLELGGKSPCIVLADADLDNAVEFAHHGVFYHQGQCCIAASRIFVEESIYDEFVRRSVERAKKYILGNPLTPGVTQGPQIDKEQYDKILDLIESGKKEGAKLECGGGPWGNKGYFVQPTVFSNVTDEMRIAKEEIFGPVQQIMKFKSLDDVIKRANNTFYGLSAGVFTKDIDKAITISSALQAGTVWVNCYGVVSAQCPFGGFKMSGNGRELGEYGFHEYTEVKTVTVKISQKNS
Lamin A splicing: modulators of lamin A splicing; AID 1487; 200,000 tested, 0.01% active; Potency, µM (titrated, usually from 46.1 µM), for inactives: at the top dose ratio change, negative = inhibition, actives largely listed as inhibitors; HeLa LMNA splicing GFP/RFP minigene ratio, 48 h; active = well fitted inhibition curve with a large enough effect in the signal ratio, with a control signal flat, not every such curve was filed as active; inconclusive = small, poorly fitted or top-dose-only effect, or effect the other way, or a change in a side signal; the % refers to the signal ratio
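Read-out is the ratio of GFP to DsRed2 object intensity, acquired by 488 nm laser-scanning cytometry on HeLa lamin A-EGFP minigene reporter cells. Compound incubation 48 hrs at 37 °C in Opti-MEM with 2% FBS; DMSO 0.5% final.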
HPGD block: blocks human HPGD enzyme activity. Potency, µM, inactives show top-dose activity change, negative = inhibition, most hits filed as inhibitors. AID 894. purified HPGD, NADH fluorescence kinetic, PGE2 substrate. P15428. 150,000 tested, 4.3% active
Target sequence (P15428 whole entry, looked up): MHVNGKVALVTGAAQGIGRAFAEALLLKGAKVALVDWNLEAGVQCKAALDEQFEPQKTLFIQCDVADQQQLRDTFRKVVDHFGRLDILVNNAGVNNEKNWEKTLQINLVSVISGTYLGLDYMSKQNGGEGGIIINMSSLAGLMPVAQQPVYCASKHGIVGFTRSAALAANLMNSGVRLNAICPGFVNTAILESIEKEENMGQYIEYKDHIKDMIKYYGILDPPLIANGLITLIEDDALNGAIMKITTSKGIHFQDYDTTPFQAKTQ
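20 nM HPGD preincubated 15 min at room temperature with compound in 50 mM Tris-HCl pH 8, 0.01% Tween 20. Started with 1 mM NAD+ and 30 uM prostaglandin E2; NADH fluorescence (360/450 nm) read 5 times over 30-s intervals, last minus first.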
Luc counter: Kinase-Glo luciferase inhibition (counter-screen) | Potency, µM (highest dose often 38.3 µM), inactives show top-dose activity change, negative = inhibition, actives largely listed as inhibitors | 200,000 tested, 0.28% active | Kinase-Glo luciferase, ATP luminescence, 8 min | Q27757; active = well fitted curve in the direction sought with a large enough effect; inconclusive = small, poorly fitted or top-dose-only effect, or another doubt; inactive = no such curve, though single readings can be large; an effect the other way counts as inactive or inconclusive; also: nearly all actives have a fitted effect of over 60% in size
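Inhibition of Kinase-Glo luciferase light generation was assessed at 10 uM ATP in pH 7.2 imidazole buffer, with luminescence measured after eight minutes at ambient temperature.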
Starred values were filed as active, the others as inactive; [ ] = dose if it differs, or a comment. Unless noted, calls follow the shape of the dose curve; as a rule, active = well fitted inhibition curve with a large enough effect (not every such curve was filed as active); inconclusive = small, poorly fitted or top-dose-only effect, or another doubt; inactive = no such curve, though single readings can be large or run the other way. Unless noted, % is scaled to controls: 0 for no effect and ±100 for the full control effect; potency is read from the fitted curve at half-maximal effect.

What do the screens show for `Nc1nc2c(nc(Sc3ccc(Cl)cc3)n2C2OC(CO)C(O)C2O)c(=O)[nH]1` (stereo not drawn)?
IMPase Li cell: 3%; ALDH1A1 inh: 1%; Lamin A splicing: -12%; HPGD block: -15%; Luc counter: 0%

Results for COc1ccc2nc(NC3=NCCC3)sc2c1 ?
IMPase Li cell: 0%[38.3 µM]; ALDH1A1 inh: 8%; Lamin A splicing: 3%; HPGD block: -8%; Luc counter: -5%

Results for CCc1ccccc1NC(=S)N(CCCN(C)C)Cc1cc2cc3c(cc2[nH]c1=O)OCO3 ?
IMPase Li cell: 8%; ALDH1A1 inh: inconclusive; Luc counter: -1%

What do the screens show for `O=C(COC(=O)c1cccs1)c1ccc2c(c1)OCCO2`?
IMPase Li cell: 42%[38.3 µM]; ALDH1A1 inh: 18µM*; Lamin A splicing: 4%; HPGD block: 16µM*; Luc counter: 2.5µM*

How did Cc1ccccc1NC1=CC(=O)CC(C)(C)C1 do in these assays?
IMPase Li cell: 2%; ALDH1A1 inh: -1%; Lamin A splicing: -10%; HPGD block: -26%; Luc counter: -5%

How did Cc1ccc(-n2c(-c3ccncc3)n[nH]c2=S)cc1 do in these assays?
IMPase Li cell: 1%; ALDH1A1 inh: 0%; Luc counter: 3%

How did O=C(Cn1cc(CCO)nn1)N1CCNCC1 do in these assays?
IMPase Li cell: 5%; ALDH1A1 inh: -3%

Results for O=C(CSc1n[nH]c(-c2ccccc2)n1)N1CCN(c2ccc(F)cc2)CC1 ?
Lamin A splicing: -13%[46 µM]

What do the screens show for `COc1cc(NS(=O)(=O)c2ccc(NC(=S)NC(=O)c3cccs3)cc2)nc(OC)n1`?
IMPase Li cell: -2%; ALDH1A1 inh: inconclusive; Lamin A splicing: -2%; HPGD block: -11%; Luc counter: 4%

Results for Cc1ccc(CN2CCN(Cc3c[nH]c4ccccc34)CC2CCO)o1 (stereo not drawn) ?
IMPase Li cell: 7%; ALDH1A1 inh: -2%; Luc counter: 1%

How did Cc1c(C(=O)NCc2ccc3c(c2)cc(C)n3C)cccc1[N+](=O)[O-] do in these assays?
IMPase Li cell: -6%; ALDH1A1 inh: 6%; Lamin A splicing: -4%; HPGD block: 1.8µM*; Luc counter: 7%

Results for CCOC(=O)c1sc2nc(-c3ccco3)c3c(c2c1N)CC(C)(C)OC3 ?
IMPase Li cell: -14%[38.3 µM]; ALDH1A1 inh: inconclusive; Lamin A splicing: -2%; HPGD block: inconclusive; Luc counter: 0%

What do the screens show for `O=C(NCC1CCCO1)c1cnn2c1NC(c1ccccc1)CC2C(F)(F)F` (stereo not drawn)?
IMPase Li cell: 24%[38.3 µM]; ALDH1A1 inh: 6%; Lamin A splicing: -11%; HPGD block: 25µM*; Luc counter: 1%

Results for CC1CCN(S(=O)(=O)c2cccc(C(=O)NC3CCS(=O)(=O)C3)c2)CC1 (stereo not drawn) ?
Lamin A splicing: 5%[46 µM]

Results for CCOC(=O)c1cc2c(nc1NC(=S)Nc1ccccc1)CC(C)(C)OC2 ?
IMPase Li cell: 4%; ALDH1A1 inh: 14µM*; Lamin A splicing: -6%; HPGD block: -4%; Luc counter: 1%

What do the screens show for `COc1cccc(/C=C/C(=O)c2ccc(NC3=NCCCS3)cc2)c1`?
IMPase Li cell: 16%; ALDH1A1 inh: inconclusive; Luc counter: -7%

How did C[C@H](CCC(=O)NCC(=O)O)C1CC[C@H]2C3CC[C@@H]4C[C@H](O)CC[C@]4(C)C3C[C@H](O)[C@]12C (stereo partly drawn) do in these assays?
IMPase Li cell: 1%; ALDH1A1 inh: 4%

What do the screens show for `Cc1cc(C(=O)N/N=C/c2ccc3c(c2)OCO3)c(C)o1`?
IMPase Li cell: 9%; ALDH1A1 inh: 6%; Lamin A splicing: 6%[46 µM]; Luc counter: 13µM*

How did COc1cc(OC)c(Nc2c3c(nc4nc(-c5cccs5)nn24)CCCC3)cc1Cl do in these assays?
Lamin A splicing: 5%[46 µM]

How did Cc1ccc(C(=O)Oc2ccc(-c3nccc(-c4ccccn4)n3)cc2)cc1 do in these assays?
IMPase Li cell: 14%; ALDH1A1 inh: 9%; Lamin A splicing: -9%; HPGD block: -17%; Luc counter: -1%

What do the screens show for `S=c1[nH]nc(-c2ccccn2)n1/N=C/c1cccc2ccccc12`?
IMPase Li cell: 0%; ALDH1A1 inh: inconclusive; Lamin A splicing: -4%; HPGD block: 3.5µM*; Luc counter: -5%

Results for CN(C(=O)Nc1cn(C)c(=O)c2ccccc12)c1ccccc1 ?
Lamin A splicing: 15%[46 µM]

How did Cn1c(SCc2ccccc2Cl)nc2c([nH]c3ccccc32)c1=O do in these assays?
Lamin A splicing: 0%[46 µM]

What do the screens show for `CN(C)S(=O)(=O)c1ccc(C(=O)NC2CCCc3ccccc32)cc1` (stereo not drawn)?
IMPase Li cell: 13%; ALDH1A1 inh: 20µM*; Luc counter: 1%

Results for O=C(O)C1C2CCC(C2)C1C(=O)NCc1ccco1 (stereo not drawn) ?
IMPase Li cell: -1%[38.3 µM]; ALDH1A1 inh: 35µM*; Lamin A splicing: 4%; HPGD block: -15%; Luc counter: 3%

What do the screens show for `CCN1CCCc2cc(CN(CCN3CCOCC3)C(=S)Nc3ccc(OC)c(OC)c3)ccc21`?
IMPase Li cell: inconclusive; ALDH1A1 inh: 3.2µM*; Lamin A splicing: 8%[46 µM]; Luc counter: 0%

Results for COCCNC(=O)/C(C#N)=C/c1cccc(/C=C(\C#N)C(=O)NCCOC)c1 ?
IMPase Li cell: 16%; ALDH1A1 inh: inconclusive; Lamin A splicing: inconclusive; HPGD block: 25µM*; Luc counter: 5%

How did COCCn1c(SCc2c(F)cccc2Cl)nc2c1c(=O)[nH]c(=O)n2C do in these assays?
IMPase Li cell: 19%[38.3 µM]; ALDH1A1 inh: 25µM*; Lamin A splicing: inconclusive; HPGD block: -20%; Luc counter: 1%

What do the screens show for `COc1ccccc1NCC(=O)Nc1cc(S(=O)(=O)N2CCOCC2)ccc1N1CCOCC1`?
IMPase Li cell: 3%; ALDH1A1 inh: -3%; Luc counter: 0%

How did O=C1c2cccc3c([N+](=O)[O-])ccc(c23)C(=O)N1c1ccccn1 do in these assays?
IMPase Li cell: 41%[38.3 µM]; ALDH1A1 inh: 5%; Lamin A splicing: -27%; HPGD block: 28µM*; Luc counter: -6%

How did CC(Oc1ccc(F)cc1)C(=O)NN (stereo not drawn) do in these assays?
IMPase Li cell: -6%; ALDH1A1 inh: 5µM*; Lamin A splicing: -8%; HPGD block: -10%; Luc counter: -1%

What do the screens show for `Cc1cc(O)c(/C=N/Nc2ccccc2Cl)c(=O)o1`?
IMPase Li cell: 38%[38.3 µM]; ALDH1A1 inh: 10µM*; Lamin A splicing: 13%; HPGD block: -20%; Luc counter: -2%

Results for Cn1ncc2c(N3CCN(c4ccc(F)cc4)CC3)ncnc21 ?
Lamin A splicing: 2%[46 µM]
